Measurements: PubChem BioAssay (NCI)
“And” between values parts separate entries of the source, which are not always exact repeats. Equal entries are not always repeated. About 83,000 compounds went through this panel and 20% of them were active in at least one assay; those are over-represented in the sample as a whole.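 Single-dose data. Exposure time 48 hours. Values below 10 considered active.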 Values without a mark were called inactive. The source made the active and inactive calls.

What was measured:
Test in all cases: NCI-60 one-dose screen, 48 h (100 = growth as untreated, 0 = no growth, -100 = all killed)
SK-MEL-2 melanoma = system: SK-MEL-2 melanoma
EKVX NSCLC = system: EKVX NSCLC
SN12C renal = system: SN12C renal
UO-31 renal = system: UO-31 renal
TK-10 renal = system: TK-10 renal
ACHN renal = system: ACHN renal
CAKI-1 renal = system: CAKI-1 renal
A498 renal = system: A498 renal
CCRF-CEM leukemia = system: CCRF-CEM leukemia
MOLT-4 leukemia = system: MOLT-4 leukemia
SR leukemia = system: SR leukemia
RPMI-8226 leukemia = system: RPMI-8226 leukemia
OVCAR-8 ovarian = conditions: 10 µM unless noted
OVCAR-5 ovarian = system: OVCAR-5 ovarian
OVCAR-4 ovarian = system: OVCAR-4 ovarian
SK-OV-3 ovarian = system: SK-OV-3 ovarian
OVCAR-3 ovarian = system: OVCAR-3 ovarian
HS 578T breast = system: HS 578T breast
HL-60(TB) leukemia = conditions: 10 µM unless noted
IGROV1 ovarian = conditions: 10 µM unless noted

Q: O=C(O)CCCc1ccc(N(CCCl)CCCl)cc1 was tested. Which growth (SK-MEL-2 melanoma; 10 µM) did it give?
A: 102% and 109%

Q: What about the growth (SK-MEL-2 melanoma; 75 µM) of the same molecule?
A: 100%

Q: And the growth (EKVX NSCLC; 10 µM)?
A: 101%

Q: And the growth (EKVX NSCLC; 75 µM)?
A: 82.2%

Q: And the growth (SN12C renal; 10 µM)?
A: 82.9% and 86.8%

Q: What about the growth (SN12C renal; 75 µM) of the same molecule?
A: 41.2%

Q: And the growth (UO-31 renal; 10 µM)?
A: 83.4% and 89.5%

Q: What about the growth (UO-31 renal; 75 µM) of the same molecule?
A: 28.8%

Q: What about the growth (TK-10 renal; 10 µM) of the same molecule?
A: 102%

Q: What about the growth (TK-10 renal; 75 µM) of the same molecule?
A: 84.6%

Q: What about the growth (ACHN renal; 10 µM) of the same molecule?
A: 72.4% and 38.8%

Q: And the growth (ACHN renal; 75 µM)?
A: -12.3% (active)

Q: And the growth (CAKI-1 renal; 10 µM)?
A: 57.9% and 34.2%

Q: And the growth (CAKI-1 renal; 75 µM)?
A: -12.5% (active)

Q: What about the growth (A498 renal; 10 µM) of the same molecule?
A: 115% and 99.6%

Q: And the growth (A498 renal; 75 µM)?
A: 68.5%

Q: And the growth (CCRF-CEM leukemia; 10 µM)?
A: 71.9% and 46.6%

Q: And the growth (CCRF-CEM leukemia; 75 µM)?
A: -7.66% (active)

Q: What about the growth (MOLT-4 leukemia; 10 µM) of the same molecule?
A: 73.4% and 35.5%

Q: And the growth (MOLT-4 leukemia; 75 µM)?
A: 6.72% (active)

Q: What about the growth (SR leukemia; 10 µM) of the same molecule?
A: 44.8% and 19.5%

Q: And the growth (SR leukemia; 75 µM)?
A: 5.82% (active)

Q: And the growth (RPMI-8226 leukemia; 10 µM)?
A: 84.4% and 90.7%

Q: And the growth (RPMI-8226 leukemia; 75 µM)?
A: 7.4% (active)

Q: What about the growth (OVCAR-8 ovarian) of the same molecule?
A: 87.5%

Q: And the growth (OVCAR-5 ovarian; 10 µM)?
A: 97.7% and 81.1%

Q: What about the growth (OVCAR-5 ovarian; 75 µM) of the same molecule?
A: 66.4%

Q: What about the growth (OVCAR-4 ovarian; 10 µM) of the same molecule?
A: 102% and 107%

Q: And the growth (OVCAR-4 ovarian; 75 µM)?
A: 83.2%

Q: What about the growth (SK-OV-3 ovarian; 10 µM) of the same molecule?
A: 101% and 108%

Q: And the growth (SK-OV-3 ovarian; 75 µM)?
A: 59.8%

Q: What about the growth (OVCAR-3 ovarian; 10 µM) of the same molecule?
A: 111% and 108%

Q: And the growth (OVCAR-3 ovarian; 75 µM)?
A: 18.9%

Q: And the growth (HS 578T breast; 10 µM)?
A: 120% and 113%

Q: What about the growth (HS 578T breast; 75 µM) of the same molecule?
A: -4.49% (active)

Q: What does the source list for COc1ccc(CN)cc1OC?
A: growth (SK-MEL-2 melanoma; 10 µM unless noted): 112%; growth (EKVX NSCLC; 10 µM unless noted): 121%; growth (SN12C renal; 10 µM unless noted): 98.7% and 98.1%; growth (UO-31 renal; 10 µM unless noted): 96.8% and 82.6%; growth (TK-10 renal; 10 µM unless noted): 127% and 115%; growth (ACHN renal; 10 µM unless noted): 103% and 95.9%; growth (CAKI-1 renal; 10 µM unless noted): 101%; growth (A498 renal; 10 µM unless noted): 124% and 85%; growth (HL-60(TB) leukemia): 98%; growth (CCRF-CEM leukemia; 10 µM unless noted): 116% and 97.7%; growth (MOLT-4 leukemia; 10 µM unless noted): 112% and 95.2%; growth (SR leukemia; 10 µM unless noted): 104%; growth (RPMI-8226 leukemia; 10 µM unless noted): 112% and 105%; growth (OVCAR-8 ovarian): 109% and 102%; growth (OVCAR-5 ovarian; 10 µM unless noted): 110% and 94.9%; growth (OVCAR-4 ovarian; 10 µM unless noted): 125% and 104%; growth (SK-OV-3 ovarian; 10 µM unless noted): 113% and 105%; growth (IGROV1 ovarian): 110% and 101%; growth (OVCAR-3 ovarian; 10 µM unless noted): 109% and 107%; growth (HS 578T breast; 10 µM unless noted): 110% and 101%

Q: How did the growth (SK-MEL-2 melanoma; 10 µM unless noted) turn out when O=C1NC(=O)C(=Cc2ccccc2)C(=O)N1 was run?
A: 106% and 114%

Q: What about the growth (EKVX NSCLC; 10 µM unless noted) of the same molecule?
A: 98.4% and 101%

Q: What about the growth (SN12C renal; 10 µM unless noted) of the same molecule?
A: 89.7% and 102%

Q: What about the growth (UO-31 renal; 10 µM unless noted) of the same molecule?
A: 93.5%

Q: What about the growth (TK-10 renal; 10 µM unless noted) of the same molecule?
A: 106% and 102%

Q: And the growth (ACHN renal; 10 µM unless noted)?
A: 99.5% and 112%

Q: And the growth (CAKI-1 renal; 10 µM unless noted)?
A: 84.2% and 103%

Q: What about the growth (A498 renal; 10 µM unless noted) of the same molecule?
A: 128% and 94.2%

Q: What about the growth (HL-60(TB) leukemia) of the same molecule?
A: 68.3% and 105%

Q: And the growth (CCRF-CEM leukemia; 10 µM unless noted)?
A: 90.7% and 107%

Q: And the growth (MOLT-4 leukemia; 10 µM unless noted)?
A: 81.5% and 109%

Q: What about the growth (SR leukemia; 10 µM unless noted) of the same molecule?
A: 89.7% and 107%

Q: What about the growth (RPMI-8226 leukemia; 10 µM unless noted) of the same molecule?
A: 112% and 110%

Q: And the growth (OVCAR-8 ovarian)?
A: 104%

Q: What about the growth (OVCAR-5 ovarian; 10 µM unless noted) of the same molecule?
A: 108%

Q: What about the growth (OVCAR-4 ovarian; 10 µM unless noted) of the same molecule?
A: 109% and 112%

Q: What about the growth (SK-OV-3 ovarian; 10 µM unless noted) of the same molecule?
A: 106% and 107%

Q: And the growth (IGROV1 ovarian)?
A: 92.5% and 104%

Q: What about the growth (OVCAR-3 ovarian; 10 µM unless noted) of the same molecule?
A: 102% and 111%

Q: And the growth (HS 578T breast; 10 µM unless noted)?
A: 119% and 103%

Q: CCC(=O)C(CC(C)N1CCCCCC1)(c1ccccc1)c1ccccc1 (stereo not given) was tested. Which growth (SK-MEL-2 melanoma; 10 µM unless noted) did it give?
A: 103%

Q: And the growth (EKVX NSCLC; 10 µM unless noted)?
A: 90.8%

Q: What about the growth (SN12C renal; 10 µM unless noted) of the same molecule?
A: 97.8%

Q: And the growth (UO-31 renal; 10 µM unless noted)?
A: 67.3%

Q: And the growth (TK-10 renal; 10 µM unless noted)?
A: 84%

Q: And the growth (ACHN renal; 10 µM unless noted)?
A: 97.6%

Q: What about the growth (CAKI-1 renal; 10 µM unless noted) of the same molecule?
A: 79%

Q: What about the growth (A498 renal; 10 µM unless noted) of the same molecule?
A: 84.5%

Q: And the growth (HL-60(TB) leukemia)?
A: 95.5%

Q: And the growth (CCRF-CEM leukemia; 10 µM unless noted)?
A: 96.1%

Q: What about the growth (MOLT-4 leukemia; 10 µM unless noted) of the same molecule?
A: 93.9%

Q: And the growth (SR leukemia; 10 µM unless noted)?
A: 102%

Q: And the growth (RPMI-8226 leukemia; 10 µM unless noted)?
A: 99.3%

Q: And the growth (OVCAR-8 ovarian)?
A: 97%

Q: What about the growth (OVCAR-5 ovarian; 10 µM unless noted) of the same molecule?
A: 89.1%

Q: What about the growth (OVCAR-4 ovarian; 10 µM unless noted) of the same molecule?
A: 84.2%

Q: What about the growth (SK-OV-3 ovarian; 10 µM unless noted) of the same molecule?
A: 93.6%

Q: And the growth (IGROV1 ovarian)?
A: 78.6%

Q: And the growth (OVCAR-3 ovarian; 10 µM unless noted)?
A: 96.5%

Q: What about the growth (HS 578T breast; 10 µM unless noted) of the same molecule?
A: 96.7%

Q: CCN(CC)CCn1c(=O)n(C)c2ccccc21 was tested. Which growth (SK-MEL-2 melanoma; 10 µM unless noted) did it give?
A: 109%

Q: And the growth (EKVX NSCLC; 10 µM unless noted)?
A: 114%

Q: What about the growth (SN12C renal; 10 µM unless noted) of the same molecule?
A: 108%

Q: What about the growth (UO-31 renal; 10 µM unless noted) of the same molecule?
A: 92.5%

Q: What about the growth (TK-10 renal; 10 µM unless noted) of the same molecule?
A: 111%

Q: What about the growth (ACHN renal; 10 µM unless noted) of the same molecule?
A: 114%

Q: What about the growth (CAKI-1 renal; 10 µM unless noted) of the same molecule?
A: 102%

Q: And the growth (A498 renal; 10 µM unless noted)?
A: 104%

Q: And the growth (HL-60(TB) leukemia)?
A: 107%

Q: What about the growth (CCRF-CEM leukemia; 10 µM unless noted) of the same molecule?
A: 103%

Q: What about the growth (MOLT-4 leukemia; 10 µM unless noted) of the same molecule?
A: 104%

Q: What about the growth (SR leukemia; 10 µM unless noted) of the same molecule?
A: 99.3%

Q: What about the growth (RPMI-8226 leukemia; 10 µM unless noted) of the same molecule?
A: 113%

Q: What about the growth (OVCAR-8 ovarian) of the same molecule?
A: 101%

Q: And the growth (OVCAR-5 ovarian; 10 µM unless noted)?
A: 117%

Q: And the growth (OVCAR-4 ovarian; 10 µM unless noted)?
A: 109%

Q: What about the growth (SK-OV-3 ovarian; 10 µM unless noted) of the same molecule?
A: 106%

Q: And the growth (IGROV1 ovarian)?
A: 109%

Q: What about the growth (OVCAR-3 ovarian; 10 µM unless noted) of the same molecule?
A: 106%

Q: And the growth (HS 578T breast; 10 µM unless noted)?
A: 95.5%

Q: With Oc1ccc(O)c(Cl)c1 as the molecule, how does the growth (SK-MEL-2 melanoma; 10 µM unless noted) read?
A: 102%

Q: What about the growth (EKVX NSCLC; 10 µM unless noted) of the same molecule?
A: 112%

Q: What about the growth (SN12C renal; 10 µM unless noted) of the same molecule?
A: 89.7% and 99.6%

Q: And the growth (UO-31 renal; 10 µM unless noted)?
A: 56.6% and 75.2%

Q: And the growth (TK-10 renal; 10 µM unless noted)?
A: 124% and 110%

Q: And the growth (ACHN renal; 10 µM unless noted)?
A: 95.9% and 101%

Q: And the growth (CAKI-1 renal; 10 µM unless noted)?
A: 93.4% and 101%

Q: And the growth (A498 renal; 10 µM unless noted)?
A: 109% and 98.6%

Q: What about the growth (HL-60(TB) leukemia) of the same molecule?
A: 12.3% and 94.8%

Q: What about the growth (CCRF-CEM leukemia; 10 µM unless noted) of the same molecule?
A: 15.5% and 64.5%

Q: What about the growth (MOLT-4 leukemia; 10 µM unless noted) of the same molecule?
A: 65.6% and 105%

Q: What about the growth (SR leukemia; 10 µM unless noted) of the same molecule?
A: 70.4% and 94.5%

Q: And the growth (RPMI-8226 leukemia; 10 µM unless noted)?
A: 28.5% and 91.1%

Q: What about the growth (OVCAR-8 ovarian) of the same molecule?
A: 90.4% and 102%

Q: What about the growth (OVCAR-5 ovarian; 10 µM unless noted) of the same molecule?
A: 112% and 113%

Q: What about the growth (OVCAR-4 ovarian; 10 µM unless noted) of the same molecule?
A: 107% and 104%

Q: What about the growth (SK-OV-3 ovarian; 10 µM unless noted) of the same molecule?
A: 108% and 105%

Q: And the growth (IGROV1 ovarian)?
A: 107% and 108%

Q: And the growth (OVCAR-3 ovarian; 10 µM unless noted)?
A: 79.6% and 97.8%

Q: What about the growth (HS 578T breast; 10 µM unless noted) of the same molecule?
A: 93.5% and 97.7%
